Most compounds without a hit are left out; they make up all but 3.9% or so of the library.
Eya2 phos inh = inhibitors of human Eya2 phosphatase activity. hit rate 0.006% among 330,000. recombinant Eya2, OMFP fluorescence dephosphorylation (OMFP is methylfluorescein phosphate). Potency, µM (titrated, usually from 76.9 µM), most hits filed as inhibitors. AID 488837. O00167
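Eya2 protein (added as 0.2 uM solution) was preincubated with compound for 10 min at ambient temperature in 50 mM HEPES pH 7.5, 50 mM NaCl, 5 uM MgCl2, 0.05% BSA, 1 mM DTT. OMFP (added at 50 uM) then reacted 10 min; fluorescence read at 485/525 nm.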
USP2a block = USP2a (human) protease inhibition | O75604 | USP2 core, Ub-CHOP2 coupled fluorogenic reporter, 485/531 | Potency, µM (highest dose often 38.3 µM), actives largely listed as inhibitors | hit rate 0.01% among 330,000 | AID 463254
Target sequence (O75604 whole entry, looked up): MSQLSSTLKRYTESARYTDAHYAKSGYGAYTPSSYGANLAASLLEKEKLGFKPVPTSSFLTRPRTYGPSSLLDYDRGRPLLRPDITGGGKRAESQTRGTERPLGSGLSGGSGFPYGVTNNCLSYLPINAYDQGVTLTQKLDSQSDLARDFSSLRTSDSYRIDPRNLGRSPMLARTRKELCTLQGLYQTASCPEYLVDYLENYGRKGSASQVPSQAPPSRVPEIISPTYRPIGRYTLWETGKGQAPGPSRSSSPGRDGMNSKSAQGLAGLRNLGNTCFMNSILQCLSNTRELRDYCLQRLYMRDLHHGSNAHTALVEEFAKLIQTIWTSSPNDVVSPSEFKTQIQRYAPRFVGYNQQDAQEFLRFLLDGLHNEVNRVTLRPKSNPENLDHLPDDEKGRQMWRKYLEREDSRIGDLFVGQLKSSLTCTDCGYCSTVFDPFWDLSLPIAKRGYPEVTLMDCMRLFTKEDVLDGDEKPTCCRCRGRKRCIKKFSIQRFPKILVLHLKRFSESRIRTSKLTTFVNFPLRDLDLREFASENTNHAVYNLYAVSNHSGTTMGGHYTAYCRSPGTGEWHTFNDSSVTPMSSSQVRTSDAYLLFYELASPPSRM
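Cell-free coupled assay: 10nM USP2 core preincubated 30min RT with compound in Tris-HCl pH 8.0/CaCl2/CHAPS buffer, then 25nM Ub-CHOP2 and 25nM reporter substrate; fluorescence (Ex 485/Em 531) read after 60min RT, normalized to NEM inhibition, concentration-response curves fitted.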
D1 PAM = potentiators of human D1 dopamine receptor; P21728; HEK293 TREx D1 cells, calcium flux, dopamine EC20 potentiation; potentiation, % at 10 µM; hit rate 0.036% among 360,000; in the data active = potentiation above about 30%
GALK inh = galactokinase (human) inhibition; hit rate 0.007% among 270,000; Purified GALK, Kinase-Glo residual ATP luminescence; Potency, µM (series often up to 57.5 µM), most hits filed as inhibitors
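Galactose (100 uM) and ATP (35 uM) were turned over by 5 nM GALK for 1 h at RT. Kinase-Glo Plus then converted the remaining ATP into a luminescent signal.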
D1 agonist = human D1 receptor agonism | AID 504660 | HEK293 T-REx D1 cells, calcium flux, agonist mode | hit rate 1% among 360,000 | activation, % at 2 µM; in the data active = activation above about 30%
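Inducible HEK293 T-REx D1 cells, force-coupled to calcium signalling, were plated at 4000 cells/well with tetracycline and held overnight at 30 C. After no-wash calcium dye loading, compound-evoked calcium rise over 180 s flagged agonists.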
D1 antagonist = antagonists of human D1 dopamine receptor | activity change, negative = inhibition, % at 10 µM | P21728 | hit rate 3.2% among 360,000 | HEK293 TREx D1 cells, calcium flux, dopamine EC80; active compounds read low; in the data active = activity change below about -30%
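After overnight tetracycline induction at 30 C, force-coupled D1 HEK293 cells took up a no-wash calcium dye at room temperature. Compounds were added and monitored 180 s, and the response to EC80 dopamine was then recorded.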
Hits are given with their value; i = inactive; ? = inconclusive; nt = no result given. Unless noted, calls follow the shape of the dose curve; as a rule, active = well fitted inhibition curve with a large enough effect; inconclusive = small, poorly fitted or top-dose-only effect, or effect the other way; inactive = flat fitted curve, though single readings scatter.

SMILES	Eya2 phos inh	USP2a block	D1 PAM	GALK inh	D1 agonist	D1 antagonist
Cc1cc(NC(=O)Cc2c(F)cccc2Cl)no1	i	i	i	i	i	-30
Cc1ccc(-c2nn(-c3cc(Cl)ccc3[N+](=O)[O-])c(=O)c3ccccc23)cc1C	i	i	i	i	i	-49
CC1CCCC(C)N1CC(O)COc1c(F)cc(Br)cc1F (configuration not stated)	i	i	i	i	i	-52.1
CCc1nc2c(cnn2-c2ccc(Cl)cc2)c(=O)n1-c1ccc(OC)c(Cl)c1	nt	nt	i	nt	i	i
O=C(NCC1CCCO1)c1c(O)c2cccc3c2n(c1=O)CC3 (configuration not stated)	i	i	i	i	i	i
COc1cccc(NC(=S)N(CCCN2CCOCC2)C(C)c2cc3cccc(OC)c3o2)c1 (configuration not stated)	i	i	i	i	i	-68.5
CCc1ccc(CN(C(=O)c2nc(SC)ncc2Cl)C2CCS(=O)(=O)C2)cc1 (configuration not stated)	nt	nt	i	nt	i	i
Cc1ccc(CNS(=O)(=O)c2ccc(C(C)(C)C)cc2)n1C	i	i	i	i	i	-31
CCc1ccccc1OC[C@@H](O)CN[C@H]1CCCc2ccccc21	i	i	i	nt	97	-52
O=C(O)COc1ccccc1/C=N/NC(=O)CSc1nnc(SCc2cccc3ccccc23)s1	i	?	i	nt	35	i
Cn1c(=O)c2c(nc(SCC(=O)Nc3ccc(OC(F)(F)F)cc3)n2Cc2cccc(C(F)(F)F)c2)n(C)c1=O	nt	nt	i	nt	i	i
N#Cc1ccc(OC(=O)c2cc(-c3ccc(Cl)cc3)on2)cc1	nt	nt	i	nt	i	-38
CCOC(=O)N1CCN(C(=O)CCn2c(=O)[nH]c3ccsc3c2=O)CC1	i	i	i	i	i	i
COc1ccc(NC(=O)CCCc2nnc3n(CCC(C)C)c(=O)c4sccc4n23)cc1Cl	nt	nt	i	nt	i	i
O=C(Cc1c(F)cccc1Cl)Nc1ccon1	i	i	i	i	i	i
CCOC(=O)c1c(NC(=O)c2nc(SC)ncc2Cl)sc(C)c1C	nt	nt	i	nt	i	i
CCc1ccc(CN2CCCC(CNC(=O)c3cc(OC)cc(OC)c3)C2)cc1 (configuration not stated)	i	i	i	i	i	-36.8
COc1ccc(/C(C)=N/NC(=O)c2nnn(-c3nonc3N)c2-c2cccs2)cc1	i	i	i	i	57	i
CCOc1ccc(-c2nnc(SCC(=O)Nc3ccccc3C(F)(F)F)o2)cc1	nt	nt	i	nt	i	i
O=S(=O)(c1ccc(F)cc1)N1CCN(Cc2nnc(-c3ccccc3)o2)CC1	i	i	i	nt	i	i
O=C(NCCc1ccc(Cl)cc1)c1ccc(CSCc2ccccc2Cl)o1	nt	nt	i	nt	31.5	i
COc1ccc(CN2CCc3c(c(=O)n4ncc(C(=O)N5CCN(c6ccccc6OC)CC5)c4n3C)C2)cc1	nt	nt	i	nt	i	i
CN1C2CCCC1CC(NC(=O)c1nn(C)c3ccccc13)C2 (configuration not stated)	i	nt	nt	nt	nt	nt
COc1ccc(OC)c(NC(=O)CN2C(=O)CC(C)Sc3ccccc32)c1 (configuration not stated)	nt	nt	i	nt	i	i
COC(c1ccccc1)c1nnc(CCC(=O)N(C)CCCC2CCCC2)o1 (configuration not stated)	i	i	i	i	i	-32
SMILES	Eya2 phos inh	USP2a block	D1 PAM	GALK inh	D1 agonist	D1 antagonist
Cc1cccc(C(=O)Nc2cccc(C(=O)N/N=C/c3cccc(C)n3)c2)c1	i	i	i	nt	i	i
C/C=C(/C)C(=O)O[C@@H]1c2cc3c(c(OC)c2-c2c(cc(OC)c(OC)c2OC)[C@@H](OC(C)=O)[C@@H](C)[C@H]1C)OCO3	i	i	i	i	i	-62.1
CC(C)c1nnc(NC(=O)c2nc(S(=O)(=O)Cc3ccccc3F)ncc2Cl)s1	i	i	i	i	i	i
Cc1ccc(C)c(CN2C(=O)c3ccccc3S(=O)(=O)c3ccc(C(=O)N4CCc5ccccc54)cc32)c1	nt	nt	i	nt	i	i
Cc1ccccc1C(=O)N=c1ccn(-c2nc3ccccc3nc2NS(=O)(=O)c2ccccc2)cc1	i	i	i	i	38.8	i
O=C(Nc1cc(Cl)ccc1Cl)c1cc(S(=O)(=O)NCCc2ccccc2)ccc1F	nt	nt	i	nt	i	i
COc1cccc(-n2c(=O)c3c(C)c(C(=O)N(C)C)sc3n(CC(=O)NCC3CCCO3)c2=O)c1 (configuration not stated)	i	i	i	i	i	-30
Cc1ccc(NC(=O)C2CCN(S(=O)(=O)c3ccc(N4CCCC4=O)cc3)CC2)cc1Cl	i	i	i	i	i	-70.9
COc1ccc(Cl)cc1NC(=O)Nc1cccc([N+](=O)[O-])c1C	i	i	i	i	i	-64
S=C(NCc1ccccc1)Nc1ccncc1	i	i	i	i	i	-55.9
CN1C2CC(OC(=O)[C@H](CO)c3ccccc3)CC1C1OC12 (some centres not stated)	i	nt	nt	nt	nt	nt
CC(=O)c1cccc(N=Nc2c(-c3ccccc3)[nH]n(-c3ccccc3)c2=O)c1	i	i	i	i	i	-31
CCOC(=O)C1CCN(C(=O)C2CCN(C3=NS(=O)(=O)C(c4ccc(C)cc4)=C3CC)CC2)CC1	nt	nt	i	nt	i	i
Cc1cccc(N2CCN(C(=O)CN3C(=O)COc4ccc(S(=O)(=O)N5CCC(C)CC5)cc43)CC2)c1C	nt	nt	i	nt	i	i
CCN1CCc2c(sc(NC(=O)c3ccc(S(=O)(=O)N(CCOC)CCOC)cc3)c2C(N)=O)C1	nt	nt	i	nt	i	i
O=S(=O)(c1c(F)cccc1F)N1CCN(S(=O)(=O)c2c(F)cccc2F)CC1	nt	nt	i	nt	i	-30
CC1CCN(C(=O)C2CCCN(c3ncnc4c3nc3n4CCCCC3)C2)CC1 (configuration not stated)	i	i	i	i	i	-37
Cc1cc2c(cc1NC(=O)c1ccc(C(C)(C)C)cc1)n(C)c(=O)c(=O)n2C	nt	nt	i	nt	i	i
CCC(C)N(CCNC(=O)c1ccc2c(c1)NC(=O)c1ccccc1S2)C1CCCCC1 (configuration not stated)	i	i	i	i	30	i
O=C(/C=C/c1cn(-c2ccccc2)nc1-c1ccccc1)Nc1ccc(C(=O)O)cc1	i	i	i	i	i	i
Cc1ccc(SCc2ccc(C(=O)N3CCCC3)cc2)cc1	i	i	i	i	i	nt
NC(N)=Nc1nc(C2COc3ccccc3O2)cs1 (configuration not stated)	i	i	i	i	i	-30.6
COc1cccc(NC(=O)c2nnn(Cc3ccc(OC)c(Br)c3)c2N)c1	nt	nt	i	nt	i	-72.9
Cc1ccc(CNC(=O)CSCc2ccccc2F)cc1	i	i	i	i	i	i
Cc1ccc(/C=C/c2onc(C)c2S(=O)(=O)N2CCC(C(=O)Nc3ccc(C)c(N(C)C)c3)CC2)cc1	nt	nt	i	nt	i	i
C#CCOCCOCCOCCNc1nc(N2CCN(C(=O)CCCCCCCCCCNC(=O)[C@H](CCCCN)n3cc(C)nn3)CC2)nc(N2CCN(C(=O)CCCCCCCCCCNC(=O)[C@H](CCCCN)n3cc(CCCC(=O)O)nn3)CC2)n1	i	i	i	nt	30	i

Screening data (PubChem BioAssay)
